In the library only some 28% were active in any assay of this set; here they are far more common.
DAT uptake mod – changed human dopamine transporter uptake under cocaine IC80; Q01959; LLC-PK1 hDAT cells, [14C]-dopamine uptake with cocaine IC80; actives deviate in either direction; B-score at 10 µM; hit rate 1.3% among 110,000; AID 449768;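 active = Z score or B-score, a plate-position-corrected score, falls beyond the plate's 99.7% confidence bounds, in either direction; inactive = both scores lie inside the 99.7% bounds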;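 also: scored against the spread of the other compound wells on the same plate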
CYP2C9 inhib – human CYP2C9 inhibition; AID 777; inhibition, % at 5 µM; hit rate 20% among 96,000; CYP2C9 Supersomes, luciferin-H conversion, luminescence;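 active = blocking of liver enzyme CYP2C9 beyond about 50% at 5 µM, limit read from the data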
CYP2C19 inhib – inhibitors of human CYP2C19; CYP2C19 Supersomes, luciferin-H EGE luminescence, 30 min; hit rate 21% among 96,000; inhibition, % at 5 µM; AID 778;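 active = CYP2C19 inhibition above a set limit at 5 µM in the primary screen, cut at about 50% in these data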;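 also: plate controls were negative control wells for no effect and 2.5 mM tranylcypromine positive control for full effect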
Target sequence (P33261 whole entry, looked up): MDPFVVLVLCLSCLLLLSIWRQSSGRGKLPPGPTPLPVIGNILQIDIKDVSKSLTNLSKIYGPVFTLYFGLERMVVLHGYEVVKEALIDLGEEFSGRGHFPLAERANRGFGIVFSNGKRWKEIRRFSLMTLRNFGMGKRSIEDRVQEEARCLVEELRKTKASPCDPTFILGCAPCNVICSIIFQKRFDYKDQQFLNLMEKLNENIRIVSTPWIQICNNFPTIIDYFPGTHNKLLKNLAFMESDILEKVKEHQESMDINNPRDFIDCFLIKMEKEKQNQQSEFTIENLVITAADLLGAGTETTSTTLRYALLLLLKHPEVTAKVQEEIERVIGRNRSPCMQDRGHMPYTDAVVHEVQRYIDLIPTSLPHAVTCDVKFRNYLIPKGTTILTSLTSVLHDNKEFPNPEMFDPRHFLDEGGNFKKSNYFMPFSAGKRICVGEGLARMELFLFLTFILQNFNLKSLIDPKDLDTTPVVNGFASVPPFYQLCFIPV
CYP2C19 activ – activators of human cytochrome P450 2C19. P33261. recombinant CYP2C19, luciferin-H EGE luminescence; hits give high values; 0 = fully inhibited enzyme, 1 = untreated enzyme. activation factor at 5 µM. 96,000 tested, under 10 active;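 active = activation factor of at least 2 at 5 µM in the primary screen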;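 also: 0 = wells with 2.5 mM tranylcypromine and 1 = vehicle-only wells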
CYP2C9 act – activators of human CYP2C9; activation factor at 5 µM; AID 1024; recombinant CYP2C9, luciferin-H conversion, luminescence; hits give high values; factor 1 = untreated enzyme, 0 = blocked; P11712; hit rate 1.4% among 96,000;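 active = activation factor of 2 or more for CYP2C9 at a 5 µM dose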;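 also: 0 = sulfaphenazole-blocked wells and 1 = vehicle-only wells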
D1 allo mod – D1 dopamine receptor (human) allosteric modulation; HEK293 D1, CRE-luciferase, dopamine EC30 potentiation; actives deviate in either direction; B-score at 10 µM; hit rate 5.9% among 58,000;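 active = luminescence count or its row- and column-corrected plate score outside the 99.7% band of the plate's sample wells, on either side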
* hit, by the source's call; / = no result shown.

SMILES	DAT uptake mod	CYP2C9 inhib	CYP2C19 inhib	CYP2C19 activ	CYP2C9 act	D1 allo mod
COc1cccc(NC(=O)c2ccc3c(c2)N(CC(=O)N2CCCCC2)C(=O)C(C)(C)O3)c1	3.1*	64*	12	0.9	0.4	-0.024
CCC(Sc1nc2sc(C(=O)OC)c(C)c2c(=O)n1N)C(=O)NCC1CCCO1 (configuration not stated)	-0.21	93*	94*	0.1	0.1	1.5
Cc1ccc(C2(C(F)(F)F)N=C3Sc4cc(C)ccc4N3C(=O)N2)cc1 (configuration not stated)	/	21	15	0.9	0.8	/
COc1ccc(-n2cnc3ccccc32)cc1	-1.3	59*	61*	0.4	0.4	/
COc1ccc2c(c1)C=C(C(=O)NCc1ccc(Cl)cc1)CO2	0.0025	62*	53*	0.5	0.4	/
c1c2c(cc3sc(N4CCOCC4)nc13)OCO2	0.11	3	42	0.6	1	/
Cc1ccccc1NC(=O)C1CC(=O)N(c2ccccc2F)C1 (configuration not stated)	-0.00011	-4	24	0.8	1	-0.68
CCOC(=O)c1cccc(NC(=O)Cn2c(CC(=O)N3CCCC3)nc3ccccc32)c1	0.22	88*	17	0.8	0.1	-0.78
Clc1ccc(Br)cc1-c1nc(-c2cccnc2)no1	/	/	/	/	/	2.8
CC1CCC2(CC1)C(Nc1cccc(Cl)c1)=NC(=S)N2CC#N (configuration not stated)	0.0059	/	/	/	/	/
N#CC1(P(=O)(c2ccccc2)c2ccccc2)CC1	0.39	-1	-16	1.2	1	/
Cc1n[nH]c(C)c1S(=O)(=O)N1CCCC(C(=O)N2CCc3ccccc32)C1 (configuration not stated)	0.36	39	62*	0.4	0.6	0.28
c1coc(CNc2nc3ccccc3n2CCN2CCOCC2)c1	0.024	26	37	0.6	0.7	-0.71
Cc1ccc(-n2ncc3c(=O)n(Cc4ccccn4)cnc32)cc1C	0.38	8	0	1	0.9	-0.74
Cc1ccc(C(O)(COC(=O)C(C)C)COC(=O)C(C)C)c(O)c1	2	/	/	/	/	/
COC(=O)c1nnn(-c2nonc2N)c1-c1cccs1	-0.2	-4	31	0.7	1	2.7
COC(=O)c1ccc(C23CC4(C2)[C@H](CN(CC2CCCCC2)[C@@H]4c2ccccc2)C3c2ccccc2)cc1 (some centres not stated)	0.21	/	/	/	/	/
Cc1ccccc1S(=O)(=O)c1c(C)cc(-c2ccccc2)[nH]c1=O	0.11	18	-2	1	0.8	/
CC1=C(C(=O)Nc2ccccc2)C(c2cccnc2)n2nc(-c3cccnc3)nc2N1 (configuration not stated)	0.052	75*	26	0.7	0.3	-0.017
O=C(CSc1nnc(-c2cccs2)o1)N1CCCCC1	-0.0084	-7	6	0.9	1.1	-0.96
Cc1ccc(C)c(N2CCN(C(c3ccncc3)c3nnnn3Cc3ccccc3)CC2)c1 (configuration not stated)	0.21	93*	97*	0	0.1	-1.1
O=C1CNC(=O)/C1=C\N1CCN(C(c2ccccc2)c2ccccc2)CC1	0.85	10	-2	1	0.9	0.29
Cc1cccc(CSC2=NCCN2C(=O)C2CC2)c1	0.42	28	80*	0.2	0.7	0.77
COc1ccc(/C=N/NC(=O)CCc2ccccc2)cc1O	-0.027	11	1	1	0.9	/
Cc1ccc(CC(=O)NCCCc2ccccc2)cc1	-0.13	85*	79*	0.2	0.1	/
SMILES	DAT uptake mod	CYP2C9 inhib	CYP2C19 inhib	CYP2C19 activ	CYP2C9 act	D1 allo mod
CSc1nc2ccccc2n1CC(=O)Nc1c(C)cccc1C	-0.7	/	/	/	/	/
COc1cccc(OC)c1-c1nn2c(-c3ccco3)nnc2s1	0.76	68*	89*	0.1	0.3	/
CCOC(=O)C1=C(c2ccccc2)N2CCN=C2S1	/	/	/	/	/	3.1
Cc1cc(C)c(NC2=CC(=O)CC(C)(C)C2)c(C#N)c1	-0.7	14	4	1	0.9	-0.73
CC1(C)CC(=O)C2=C(C1)Nc1ncnn1C2c1ccccn1 (configuration not stated)	1.4	0	-2	1	1	-1.3
Cc1nn(Cc2ccccc2)c(C)c1NC(=O)c1noc2c1CCc1ccccc1-2	0.54	61*	38	0.6	0.4	/
COc1ccccc1CN(Cc1nc2ccccc2c(=O)[nH]1)C(=O)Nc1ccccc1C	0.45	73*	89*	0.1	0.3	/
CCCn1c(SCC(=O)Nc2ccccc2N2CCCCC2)nc2c1c(=O)n(C)c(=O)n2C	1.1	98*	79*	0.2	0	0.38
N#Cc1ccc(Cl)cc1NC(=O)COC(=O)c1ccc(S(=O)(=O)N2CCCC2)cc1	-0.44	0	-3	1	1	/
Cc1ccc(-n2c(CCc3ccccc3)nnc2SCC(=O)NCc2ccccc2)cc1C	1.1	48	67*	0.3	0.5	/
CCC(CC)C(=O)NCCc1cc2cc(C)c(C)cc2[nH]c1=O	-0.0075	63*	28	0.7	0.4	-0.042
CCc1[nH]nc2c1C(c1ccc(Br)s1)C(C#N)=C(N)O2 (configuration not stated)	1.2	66*	67*	0.3	0.3	/
Clc1ccc(CON/C=N/c2ncnc3sccc23)cc1	0.25	4	31	0.7	1	/
CCN(CC)S(=O)(=O)c1ccc2[nH]c(=O)[nH]c2c1	-0.48	-11	10	0.9	1.1	0.23
Cc1ccc2cc(C#N)c(SCC(=O)Nc3ccc4sc(C)nc4c3)nc2c1	/	15	8	0.9	0.8	/
Cc1ccc2ncccc2c1NS(=O)(=O)c1ccccc1	-0.79	35	57*	0.4	0.6	-0.67
CCn1c(SCCOc2ccc(OC)cc2)nnc1C(CO)NC(=O)c1ccc(OC)cc1 (configuration not stated)	2	88*	64*	0.4	0.1	-0.14
COc1ccc(-c2ncncc2-c2csc(C)n2)c(O)c1	-0.46	49	89*	0.1	0.5	0.65
CCn1cc(C(=O)N2CC(C)CC(C)C2)c(=O)c2cc(S(=O)(=O)N3CCOCC3)ccc21 (configuration not stated)	-1.8	5	4	1	0.9	-0.028
O=C1CN(C(=O)COC(=O)c2ccccc2NC(=O)c2ccco2)c2ccccc2N1	2	76*	38	0.6	0.2	0.0013
O=C(NCc1ccco1)C1CCCN(S(=O)(=O)c2cccc3nsnc23)C1 (configuration not stated)	-0.69	-8	30	0.7	1.1	0.84
COC(=O)c1ccc(C2C(Oc3ccc(OC)cc3)C(=O)N2CCc2ccc(F)cc2)cc1 (configuration not stated)	-0.27	25	56*	0.4	0.7	/
C=CCc1ccc(OCCOCCOc2ccccc2[N+](=O)[O-])c(OC)c1	1.2	77*	85*	0.1	0.2	/
